Holding throughout (experiment): NCI-60 one-dose screen, 48 h (100 = growth as untreated, 0 = no growth, -100 = all killed)
Holding throughout (conditions): 10 µM unless noted

The test system of assay [1] is NCI-H23 lung.
In assay [2] the test system is NCI-H226 lung.
The test system of assay [3] is NCI-H322M lung.
Assay [4] has as its system HOP-62 NSCLC.
Assay [5] relates to NCI-H460 lung.
Assay [6] relates to HOP-92 NSCLC.
Assay [7] deals with NCI-H522 lung.
Assay [8] has as its system A549/ATCC NSCLC.
Assay [9] concerns 786-0 renal.
The subject of assay [10] is COLO 205 colon.
For assay [11], the system named is DU-145 prostate.
Assay [12] has as its system K-562 leukemia.
The test system of assay [13] is MALME-3M melanoma.
Assay [14] deals with MDA-MB-231 breast.
For assay [15], the system named is RXF 393 renal.
For assay [16], the system named is SF-268 CNS.
The subject of assay [17] is SF-295 CNS.
For assay [18], the system named is SF-539 CNS.
The subject of assay [19] is UACC-257 melanoma.
The subject of assay [20] is M14 melanoma.

The structures appear in SMILES notation. This is part of a sample that, as a whole, favours compounds with a hit. Of some 83,000 tested, about 20% had one in any assay.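 The test compound was applied at a single concentration to cells in 96-well plates for 48 hours, and percent growth was recorded.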 A number with no mark means an inactive call. The source made the active and inactive calls. Rule for the calls: active = growth percent below 10; inactive = the rest.

On to `CCOC(=O)c1cc2c(n1C)-c1nc(NC(C)=O)sc1CCC2`, for which the growth is 76.1% in [1]; 69.1% in assay [2]; 76.2% in assay [3]; 74.6% in assay [4]; 95.5% in assay [5]; 48.4% in assay [6]. The growth in assay [7] was 60.9%; in assay [8], 64.8%; in assay [9], 84.6%; in [10], 96.4%; in [11], 94.3%; in [12] it was 96.6%. Further, the growth in assay [13] is 108%; in assay [14], 55.1%; in [15], 83.1%; in [16], 77.4%; in [17] it was 84.1%; in assay [18] it was 83.2%. In addition, the growth in assay [19] was 67.8%; in [20], 89.1%.

For `O=C(/C=C/c1ccccc1)Nc1ncc(Cc2ccccc2Cl)s1`, the growth in [1] is 51.8%; in assay [2] it was 48.6%; in assay [3], 33.8%; in assay [4], 18.9%; in [5], 14.1%; in assay [6], 65.1%. In addition, the growth was -11.2% (active) in assay [7]; 30.8% in assay [8]; 45.7% in [9]; 2.14% (active) in assay [10]; 26.9% in [11]; 12.6% in [12]. Besides, the growth in assay [13] is 53.8%; in assay [14], 40.3%; in assay [15], -7.17% (active); in assay [16], 71.6%; in assay [17], -2.76% (active); in assay [18], -16.3% (active). The growth is 77.1% in assay [19] and 8.18% (active) in assay [20].

Consider `CCCC/C(CC)=N\NS(=O)(=O)c1ccc([N+](=O)[O-])cc1`, for which the growth is 95.9% in [1]; 93.4% in [2]; 109% in assay [3]; 96.7% in assay [4]; 105% in [5]; 91.6% in [6]. In addition, the growth in [7] is 90.9%; in assay [8], 89.1%; in [9], 103%; in assay [10], 105%; in assay [11], 97.2%; in assay [12], 95%. In addition, the growth was 101% in assay [13]; 96.2% in assay [14]; 110% in assay [15]; 100% in assay [16]; 108% in assay [17]; 101% in assay [18]. The figures for the growth in [19] and in assay [20] were 88.7% and 101%, respectively.

In the case of `CC1CCN(CCOc2ccc(CNc3ccc4nc(CCC5CCCCC5)[nH]c4c3)cc2)CC1`, the growth in assay [1] is 71.7%; in [2] it was 30.9%; in [3], 58.5%; in [4], 61.5%; in [5], 27.1%; in [6], 16%. Also, the growth in assay [7] is 44.8%; in assay [8] it was 55.3%; in assay [9], -55.6% (active); in [10], -84.7% (active); in assay [11], 50.9%; in [12], -0.866% (active). Moreover, the growth was -85.8% (active) in [13]; 0.0918% (active) in assay [14]; 2.71% (active) in assay [15]; 57.4% in [16]; -45.9% (active) in [17]; -67.9% (active) in assay [18]. Further, the growth was -72.3% (active) in [19] and -63.1% (active) in assay [20].

For the compound `O=c1[nH]c(Cc2nc3ccccc3s2)nc2cc(Br)ccc12`, the growth in assay [1] was 86.1%; in assay [2], 76.8%; in [3], 88.8%; in [4], 37.6%; in [5], 53.3%; in assay [6], 84.9%. In addition, the growth in assay [7] is 58.7%; in [8], 61%; in [9], 68%; in assay [10], 88.3%; in assay [11], 70.5%; in assay [12] it was 23.2%. Further, the growth in assay [13] was 90.7%; in assay [14], 65.6%; in assay [15], 104%; in [16], 61%; in assay [17], 76.5%; in assay [18], 90.3%. The figures for the growth in assay [19] and in assay [20] were 72.2% and 35.2%, respectively.

For `O=C(Nc1cccc(Cl)c1)Nc1cccc(Cn2c(=O)[nH]c3ccc(Oc4ncccn4)cc3c2=O)c1`, the growth in assay [1] is 33.1%; in assay [2], 64.4%; in assay [3], 66.1%; in [4] it was 64.8%; in [5] it was 42.8%; in [6], 43.7%. In addition, the growth in assay [7] is 25.6%; in assay [8] it was 40.4%; in assay [9], 71.4%; in [10] it was 48.3%; in assay [11], 37.3%; in assay [12] it was 26.3%. The growth was 58.9% in assay [13]; 53.4% in assay [14]; 67.5% in assay [15]; 30.8% in assay [16]; 36.2% in assay [17]; 62.8% in assay [18]. For the same compound, the values for the growth in [19] and in [20] were 23.7% and 53%, respectively.

Consider `C=C1C(=O)O[C@H]2[C@H]1CC/C(COC(=O)NCc1ccc(Cn3c(=O)sn(CCCCC)c3=O)cc1)=C\CC[C@@]1(C)O[C@@H]21`, for which the growth in assay [1] was 78.6%; in [2], 75.4%; in [3] it was 93.4%; in [4], 81.2%; in [5] it was 92.6%; in assay [6], -15.6% (active). Also, the growth in assay [7] is -68.6% (active); in assay [8], 89.3%; in assay [9], 32.1%; in assay [10], -20.8% (active); in assay [11], 9.23% (active); in [12], 1.16% (active). The growth was -14.5% (active) in [13]; 31.1% in assay [14]; 11.6% in [15]; 78.6% in [16]; 102% in [17]; 46.5% in assay [18]. The growth was 47.1% in assay [19] and 2.8% (active) in assay [20].
